Most compounds without a hit are left out; they make up all but 19% or so of the library.
IL1B secr inh = blocks inflammasome-driven IL-1 beta release. THP-1 LPS/ATP IL-1B secretion, AlphaLISA, 16 h; active compounds read low. activity change, % at 57.5 µM. 4.7% of 360,000 active; in the data active means activity change below about -50%; inconclusive means mostly about -30% to -49%
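Secreted IL-1B measured by AlphaLISA bead assay after 16 h compound exposure of THP-1 cells; compounds (final up to 57.5 uM) added 1 h before LPS (250 ng/mL) and ATP (1.25 mM) stimulation; lower signal means less secretion.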
DT40 TDP1 no CPT = qHTS for Inhibitors of human tyrosyl-DNA phosphodiesterase 1 (TDP1): qHTS in cells in absence of CPT; DT40 Tdp1-/- hTDP1 cells, no CPT, ATP luminescence, 48 h; Potency, µM (titrated, usually from 46.2 µM), without a hit: at the highest dose activity change, negative = growth inhibition, most hits filed as inhibitors; 15% of 420,000 active; AID 686978, 2013; further: potency means the concentration at half of the fitted maximal effect; nearly all actives have a fitted effect of over 55% in size
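Seeded 400 DT40-hTDP1 cells/well (vehicle DMSO, no 20 nM CPT); pinned compounds; ≥48 hr at 37 °C; CellTiter-Glo luminescence as viability measure.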
HT1080NT lethal = kills 2HG-producing HT-1080-NT fibrosarcoma cells; HT-1080-NT fibrosarcoma viability, CellTiter-Glo ATP luminescence, 48 h; Potency, µM (series often up to 46.1 µM), for inactives: at the highest dose activity, negative = less viability, usual class: cytotoxic; 1.6% of 360,000 active; AID 686970;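 further: NT is the 2HG producing partner of a matched IDH1 knockdown line; potency means the concentration at half of the fitted maximal effect; 0% = DMSO-treated cells and -100% = media-only wells without cells; nearly all actives have a fitted effect of over 55% in size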
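Viability by CellTiter-Glo luminescence after 48 h compound exposure at 37C of HT-1080-NT cells (750/well, RPMI, 5% FBS). % activity scaled between DMSO wells and medium-only wells, then curve-fitted and categorized by curve class.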
TDP1 cell CPT = growth inhibition of DT40 Tdp1-/-;hTDP1 cells with camptothecin (screen for TDP1 inhibitors); Potency, µM (doses to about 46.2 µM), for inactives: at the top dose activity change, negative = growth inhibition, hits mostly inhibitors; 12% of 420,000 active; AID 686979; chicken DT40 Tdp1-/-;hTDP1 cells + 20 nM CPT, ATP luminescence, 48 h; further: potency means the concentration at half of the fitted maximal effect; nearly all actives have a fitted effect of over 55% in size
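Chicken DT40 Tdp1-/- cells stably complemented with human TDP1 were seeded at 400 cells/well in medium containing 20 nM camptothecin, exposed to pin-transferred compounds, and grown at 37 °C for at least 48 hr. Viability was read as ATP luminescence.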
ELG1 repair inh = inhibitors of ELG1-dependent DNA repair in HEK293T cells; HEK293T ELG1-luciferase reporter, luminescence, 16 h; DNA damage induced by 5-fluorouridine; 2.3% of 330,000 active; Potency, µM (titrated, usually from 46.1 µM), for inactives: top-dose activity change, negative = inhibition, actives largely listed as inhibitors; further: potency means the concentration at half of the fitted maximal effect; nearly all actives have a fitted effect of over 55% in size
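Cells (2,000 per well) received 5-fluorouridine plus test compound or DMSO and were incubated 16 hr at 37 °C, 5% CO2. Luciferase activity was read by luminescence 30 min after ONE-Glo addition; signal suppression marked inhibition of damage-induced ELG1 function.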
HT1080 IDH1KD tx = kills HT-1080 cells with IDH1 knockdown | 2% of 360,000 active | HT-1080 IDH1 knockdown viability, ATP luminescence, 48 h | Potency, µM (top dose mostly 46.1 µM), inactives show top-dose activity, negative = toxicity, usual class: cytotoxic;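 further: potency means the concentration at half of the fitted maximal effect; 0% = DMSO wells and -100% = cell-free medium wells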
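HT-1080-IDH1KD cells (IDH1 knocked down), 750/well in RPMI with 5% FBS, treated with compound 48 h at 37 degrees C. Viability by CellTiter-Glo luminescence, normalised to DMSO and no-cell wells; concentration-response curves classed.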
* = called active by the depositor; ? = inconclusive; . = no result given. Unless noted, the call rests on the fitted dose curve; in most records, active means well fitted curve in the direction sought with a large enough effect; inconclusive means small, poorly fitted or top-dose-only effect, or another doubt; inactive means no such curve, though single readings can be large; an effect the other way counts as inactive or inconclusive. Unless noted, on the % scale 0 is the no-effect control and ±100 the full control effect.

SMILES | IL1B secr inh | DT40 TDP1 no CPT | HT1080NT lethal | TDP1 cell CPT | ELG1 repair inh | HT1080 IDH1KD tx
CC1OC(OC2C(CO)OC(OC3C(CO)OC(O)C(O)C3O)C(O)C2O)C(O)C(O)C1NC1C=C(CO)C(O)C(O)C1O (centres undefined) | . | -2% | . | -10% | . | .
N#Cc1ncc(-c2ccc3c(c2)OCCOCCOCCOCCOCCO3)nc1C#N | 22 | 13µM* | 2% | 12µM* | ? | 11%
OC(CN(Cc1ccccc1)Cc1ccccc1)c1ccccc1 (centres undefined) | -9 | 18µM* | -1% | 16µM* | . | ?
Fc1ccc2c(c1)Sc1ccc(Cl)cc1CC2N1CCN(CCC2OCCO2)CC1 (centres undefined) | -75* | 18µM* | ? | ? | . | ?
OC(Cc1ccncc1)(c1ccccc1)c1ccccc1 | 6 | ? | 0% | ? | -1% | -5%
CN1C(c2ccccc2)CCOS1(=O)=O (centres undefined) | 4 | ? | 6% | ? | 16% | 6%
CCC(=O)N1CCN(c2ccccc2NC(=O)COc2ccccc2Cl)CC1 | 9 | ? | -20% | 23µM* | ? | -2%
CCN1CCN(S(=O)(=O)c2ccc(Cl)c(C(=O)Nc3nnc(CC(C)C)s3)c2)CC1 | 0 | ? | -14% | 23µM* | -8% | -7%
CC1CCC(C(C)C)C(OC(=O)Cn2c(-c3ccc(F)cc3)[n+](C)c3ccccc32)C1 (centres undefined) | -101* | 2.3µM* | 18µM* | 2.3µM* | 16µM* | 10µM*
O=C(NCC1CCCN1S(=O)(=O)c1cccs1)c1c(F)cccc1F (centres undefined) | 1 | ? | 7% | -7% | -4% | 5%
Cc1ccc(N=C2NC(=O)/C(=C/c3cccn3C)S2)cc1 | 41 | 4.6µM* | -29% | 6.5µM* | ? | 10µM*
O=C(NNC(=O)C1CCN(Cc2ccccc2)CC1)c1cccs1 | 17 | 8% | -2% | 9% | -1% | 5%
CCOC(=O)COn1c(=O)c(-c2ccc(C)cc2)[n+]([O-])c2ccccc21 | 7 | -5% | 9% | -2% | ? | 6%
COc1cccc(N2CCN(C(=O)CSc3ccc(F)cc3)CC2)c1 | 4 | ? | 7% | -14% | 10% | 9%
O=C(CC1(O)C(=O)N(Cc2ccc3c(c2)OCO3)c2ccccc21)c1ccccc1 (centres undefined) | -10 | 5.8µM* | -18% | 3.7µM* | -9% | -22%
CCCCCCCNC(=O)C1(CC2CC(c3cccc(Br)c3)=NO2)CCN(C(=O)C2CCCC2)CC1 (centres undefined) | -19 | ? | 0% | 21µM* | ? | -11%
COc1ccc(NC(=S)N(CCCN2CCCC2)Cc2ccco2)cc1 | -5 | -5% | 12% | 2% | 0% | 22%
Cc1cccc(-c2noc(CNC(=O)c3ccccc3Br)n2)c1 | . | ? | . | -17% | . | .
Cc1ccnc2ccc(I)cc12 | . | -23% | . | ? | . | .
COc1cccc(OCC(=O)Nc2nnc3n2CCS3)c1 | . | -1% | . | -19% | . | .
COc1ccc(C(=O)C2CCCN(C(=O)c3ccc(CSC)o3)C2)cc1F (centres undefined) | 3 | ? | 3% | ? | 5% | 10%
CC(=O)NS(=O)(=O)c1ccc(NC(=O)c2ccc3c(c2)NC(=O)CS3)cc1 | 13 | -6% | -1% | 20% | 11% | 2%
CCOC(=O)c1ccc(N2CC(O)=C(c3nc4ccccc4c(=O)[nH]3)C2=N)cc1 | -8 | 10µM* | 24% | ? | -3% | 6%
COc1ccc(CNC(=O)C2CC(c3ccc(OC)cc3)=NO2)cc1 (centres undefined) | 9 | -15% | -1% | ? | 1% | -9%

Compound activity as filed in PubChem BioAssay.
